BoNT-A LC inh2: blocks Botulinum neurotoxin A light chain protease. inhibition, % at 10 µM. hit rate 0.17% among 360,000. multiplex microsphere protease substrate cleavage, flow cytometry. AID 588499; further: plate controls were buffer without enzyme for full effect and enzyme alone for no effect
BoNT F protease: blocks Botulinum neurotoxin F light chain protease; Multiplex microsphere protease cleavage assay, flow cytometry; inhibition, % at 10 µM; hit rate 0.22% among 360,000; AID 588497; in the data active means inhibition above about 35%, passing the limit was not always enough; inconclusive means no clear call, values can overlap the other calls; further: plate controls were buffer without enzyme for full effect and enzyme alone for no effect
Anthrax LF inh2: inhibitors of Bacillus anthracis lethal factor protease | inhibition, % at 10 µM | hit rate 0.12% among 360,000 | multiplex microsphere protease cleavage assay, LF; further: plate controls were buffer without enzyme for full effect and enzyme alone for no effect
Target sequence (P15917 whole entry, looked up): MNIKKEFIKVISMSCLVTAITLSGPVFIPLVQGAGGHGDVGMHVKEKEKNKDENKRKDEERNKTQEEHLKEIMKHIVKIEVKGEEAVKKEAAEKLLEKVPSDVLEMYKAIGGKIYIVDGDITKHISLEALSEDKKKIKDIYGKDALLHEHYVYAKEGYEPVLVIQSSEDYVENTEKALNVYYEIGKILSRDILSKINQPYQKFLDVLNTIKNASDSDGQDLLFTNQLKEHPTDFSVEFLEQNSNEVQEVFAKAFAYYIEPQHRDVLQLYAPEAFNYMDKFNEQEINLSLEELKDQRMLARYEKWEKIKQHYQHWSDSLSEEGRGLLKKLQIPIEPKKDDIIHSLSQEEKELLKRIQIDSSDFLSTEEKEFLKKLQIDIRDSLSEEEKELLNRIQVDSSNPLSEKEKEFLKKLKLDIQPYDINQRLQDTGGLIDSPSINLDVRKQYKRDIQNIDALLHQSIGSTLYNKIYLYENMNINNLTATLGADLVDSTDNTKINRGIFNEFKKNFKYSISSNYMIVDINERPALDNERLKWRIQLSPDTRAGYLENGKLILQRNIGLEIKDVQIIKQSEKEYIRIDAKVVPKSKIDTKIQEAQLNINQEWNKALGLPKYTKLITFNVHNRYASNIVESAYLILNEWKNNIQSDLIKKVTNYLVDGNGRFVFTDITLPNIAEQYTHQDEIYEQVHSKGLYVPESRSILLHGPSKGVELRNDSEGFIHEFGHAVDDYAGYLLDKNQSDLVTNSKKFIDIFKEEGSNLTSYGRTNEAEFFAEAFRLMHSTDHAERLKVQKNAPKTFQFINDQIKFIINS
3CLpro inhibitor: SARS-CoV 3CLpro protease inhibition; P0C6X7; recombinant SARS-CoV 3CLpro, quenched FRET peptide cleavage; inhibition, % at 6 µM; hit rate 0.14% among 290,000; AID 1706; in the data active means inhibition above about 12%
Bead autofluor: flagged as autofluorescent in microsphere protease counterscreen | compound autofluorescence counterscreen, microsphere flow cytometry; hits give high values | fluorescence intensity (no concentration beside the values) | hit rate 3.1% among 360,000 | AID 624483; in the data active means fluorescence intensity above about 16000; inconclusive means no clear call, values can overlap the other calls
DUSP3 inh: blocks human VHR1 dual specificity phosphatase | recombinant VHR phosphatase, pNPP absorbance | P51452 | inhibition, % at 13.3 µM | hit rate 0.52% among 290,000; in the data active means inhibition above about 50%
BoNT-A LC CP1: inhibitors of Botulinum neurotoxin A light chain protease; shares compounds with BoNT F protease; multiplex microsphere protease assay, flow cytometry; AID 602139; inhibition, % at 10 µM; hit rate 3% among 720; in the data active means inhibition above about 32%
BoNT-F LC CP1: blocks botulinum neurotoxin F light chain protease. shares compounds with BoNT F protease. multiplex microsphere protease cleavage assay, flow cytometry. inhibition, % at 10 µM. 720 tested, under 10 active. AID 602140; call rule not given here
LF protease CP1: inhibitors of Bacillus anthracis lethal factor protease; shares compounds with BoNT F protease; multiplex microsphere protease cleavage assay, LF; inhibition, % at 10 µM; 720 tested, under 10 active; AID 602142; call rule not given here
Active calls of the source: *; ? = inconclusive; / = not tested or not shown. Rows were chosen to be rich in hits. Some 3.9% of all compounds tested hit in one or more screens of this group. Unless noted, no stated cut-off is given here; in the data, active means inhibition above about 30%; inconclusive means no clear call, values can overlap the other calls; inactive means below that.

SMILES	BoNT-A LC inh2	BoNT F protease	Anthrax LF inh2	3CLpro inhibitor	Bead autofluor	DUSP3 inh	BoNT-A LC CP1	BoNT-F LC CP1	LF protease CP1
COCCNC(=O)CCc1nc2cccnc2n1Cc1ccc(OC)cc1	-2	-7	-7	-2	4259	-2	/	/	/
CCCCS(=O)CC(O)COCC (configuration not stated)	0	-6	1	3	9733	0	/	/	/
CC(=O)Oc1ccccc1C(=O)OCCN=C1NS(=O)(=O)c2ccccc21	0	16	-6	2	3727	-30	/	/	/
CN(C)C(=O)c1cn(CCC#N)nc1-c1ccc2ccccc2c1	0	52*	12	2	3918	6	-1	-12	0
CC(=O)N1CCN(C(=O)c2oc3ccccc3c2C)CC1	1	5	-2	0	5781	-2	/	/	/
Cc1nnc(SCC(=O)Nc2sccc2C(N)=O)n1Cc1ccccc1	?	36*	6	0	5801	14	-1	-6	-1
COc1cccc(/C=C/c2ccncc2)c1OC	1	31	1	-8	4691	15	1	0	4
CCOC(=O)CC(=O)CSc1ncc(C(=O)OCC)c(N)n1	1	134*	50*	2	6848	8	2	5	3
Cc1cc2c(sc3c(C)ccc(C)c32)c(C)n1	-2	?	29	6	3844	36	-1	-2	-3
CN(Cc1ccccc1)c1nc2nonc2nc1N1CCCC(CN2CCCC2=O)C1 (configuration not stated)	0	7	0	2	3944	-13	/	/	/
COc1cc(CNC(C)C23CC4CC(CC(C4)C2)C3)ccc1OCC(=O)NC(C)(C)C (configuration not stated)	-9	-16	4	2	3930	20	/	/	/
CCn1nc(-c2ccccc2)c2nc3ccccc3nc21	67*	38*	43*	-10	3801	0	22	2	10
Cn1c(=O)[nH]c(=O)c2c1nc1n2CC(O)CN1c1ccccc1 (configuration not stated)	3	36*	-14	1	3482	14	0	-1	-2
Cc1cccc(C(=O)OCC(=O)c2csc(N3CCCCC3)n2)c1[N+](=O)[O-]	1	-9	-4	/	2866	/	/	/	/
CCCCOc1ccc(C(=O)N2CCN(c3ccc(N4CCOCC4)nn3)CC2)cc1	8	59*	23	/	?	/	1	-3	2
COc1ccccc1CNC(=O)CN1C(=O)NC2(CCC(C)CC2)C1=O (configuration not stated)	0	5	3	/	3580	/	/	/	/
Cc1ccc(SCCC(=O)Nc2ccccc2C(=O)NC2CCCCC2)cc1	4	39*	0	-7	2115	-2	-3	-8	-1
Cc1ccccc1NC(=O)c1cccc(S(=O)(=O)Nc2cccc(C(=O)O)c2)c1	-3	?	-2	0	3658	-6	-1	-1	-1
CCNC(=O)C1CCCN1S(=O)(=O)c1ccc2ccccc2c1 (configuration not stated)	-1	-4	-2	-3	6157	6	/	/	/
CC1(C)Cc2c(C#N)c(SCC(=O)c3ccccc3)nc(N3CCOCC3)c2CS1	0	37*	-3	-1	4781	1	-1	-2	-4
CCCCCCNC(=O)CNC(=S)N(Cc1cccs1)C1CCCCC1	2	2	5	2	3670	-2	/	/	/
C#CCn1c2ccccc2c2nc3ccccc3nc21	-7	?	-7	-6	3862	3	/	/	/
Cc1cc(=O)[nH]c2c1c(C)nn2C1CCCCC1	-2	-17	-7	-1	9882	2	/	/	/
COc1ccc(OC)c(-c2nc3cc4ccccc4cc3nc2-c2ccccc2)c1	62*	17	22	2	2721	-2	34*	7	26
COC(=O)N1CCCc2cc(C)ccc21	-1	-2	-3	6	4579	22	/	/	/
Cc1ccc(S(=O)(=O)NCc2cccc([N+](=O)[O-])c2)cc1	0	-4	-5	/	3544	/	/	/	/
O=C(O)c1ccc(NS(=O)(=O)c2cccc(C(=O)Nc3cccc(C(=O)O)c3)c2)cc1	-1	-10	1	-3	3557	-10	0	-1	-2
CCOC(=O)C1CCN(Cc2ccc(OC)cc2OC)CC1	0	-13	-6	0	4278	-5	/	/	/

Compound activity (PubChem)
